In all, about 310,000 compounds went through this assay and about 14,000 (4.5%) showed an effect of 50% or more. The effect is printed as a negative number. The entries come from a sample that favours strong results as a whole.

Experimental findings from PMC4336329 (PLoS ONE, 2015) are described below.
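Also: peak tail current of the secondary pulse compared with the same well before compound.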

The target of this assay is human ether-à-go-go-related gene (hERG) potassium channel (human, UniProt Q12809). Put plainly: primary screen, population patch clamp on CHO cells stably expressing hERG; higher = less effect of the substance.
Sequence of human ether-à-go-go-related gene (hERG) potassium channel (Q12809 whole entry, looked up): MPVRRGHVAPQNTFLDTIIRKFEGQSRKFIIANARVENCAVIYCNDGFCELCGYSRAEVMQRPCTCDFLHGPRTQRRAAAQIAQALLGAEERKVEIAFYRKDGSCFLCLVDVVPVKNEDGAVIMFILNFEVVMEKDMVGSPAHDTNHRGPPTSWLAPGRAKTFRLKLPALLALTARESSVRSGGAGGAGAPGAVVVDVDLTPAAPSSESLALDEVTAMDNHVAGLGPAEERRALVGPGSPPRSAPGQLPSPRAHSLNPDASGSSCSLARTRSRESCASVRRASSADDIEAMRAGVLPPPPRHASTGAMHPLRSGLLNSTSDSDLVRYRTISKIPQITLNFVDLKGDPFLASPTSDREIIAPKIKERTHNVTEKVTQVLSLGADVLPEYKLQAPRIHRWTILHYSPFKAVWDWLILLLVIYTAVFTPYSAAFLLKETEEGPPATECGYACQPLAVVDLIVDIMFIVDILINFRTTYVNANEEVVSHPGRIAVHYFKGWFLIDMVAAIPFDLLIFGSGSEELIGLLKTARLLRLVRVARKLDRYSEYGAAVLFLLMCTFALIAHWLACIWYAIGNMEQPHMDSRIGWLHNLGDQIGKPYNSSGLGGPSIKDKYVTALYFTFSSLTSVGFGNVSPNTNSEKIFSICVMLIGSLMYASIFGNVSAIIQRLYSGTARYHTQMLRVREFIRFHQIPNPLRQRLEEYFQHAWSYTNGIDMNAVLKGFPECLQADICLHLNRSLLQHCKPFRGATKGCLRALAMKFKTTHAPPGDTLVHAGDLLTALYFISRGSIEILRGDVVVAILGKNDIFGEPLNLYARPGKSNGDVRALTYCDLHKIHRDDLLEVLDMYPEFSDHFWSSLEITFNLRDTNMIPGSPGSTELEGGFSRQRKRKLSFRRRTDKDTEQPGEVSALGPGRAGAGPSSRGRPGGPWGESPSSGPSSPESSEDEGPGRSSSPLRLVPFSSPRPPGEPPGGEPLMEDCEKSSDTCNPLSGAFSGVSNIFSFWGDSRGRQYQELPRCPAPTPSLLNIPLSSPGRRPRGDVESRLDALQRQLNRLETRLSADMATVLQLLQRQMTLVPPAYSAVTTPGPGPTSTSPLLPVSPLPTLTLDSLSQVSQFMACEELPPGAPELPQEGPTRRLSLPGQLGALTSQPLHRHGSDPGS
Regarding `O=C(Nc1ccc([N+](=O)[O-])cc1)/C(=C/c1cccc([N+](=O)[O-])c1)NC(=O)C1CCCCC1`, the “hERG current change (%, negative = inhibition) at 10uM” value is -69%.

For the compound `Cc1ccc(C(=O)c2coc3ccc(O)cc23)cc1`, the “hERG current change (%, negative = inhibition) at 10uM” value amounted to 23.2%.

In the case of `O=C(CCSCc1ccc(Cl)cc1)NCCC1=CCCCC1`, the “hERG current change (%, negative = inhibition) at 10uM” value is 11.4%.

For `CSc1ncccc1C(=O)OCC(=O)N1CC(=O)Nc2ccccc21`, the “hERG current change (%, negative = inhibition) at 10uM” value came out at 8.21%.

Regarding `CCOC(=O)C1(CCOC)CCN(C(C)CCc2ccc(OC)cc2)CC1` (stereo not drawn), the “hERG current change (%, negative = inhibition) at 10uM” value was -71.1%.

`Cc1ccc(-c2nn(C)c(=O)c3ccccc23)cc1CNC(=O)c1ccco1`: the “hERG current change (%, negative = inhibition) at 10uM” value is given as -36.7%.

Turning to `COc1ccc(CNC(=O)CN(Cc2ccccc2)C(=O)c2csnn2)cc1`, the “hERG current change (%, negative = inhibition) at 10uM” value was -32.3%.

`Cc1nc2ccccc2c(=O)n1-c1cccc(O)c1`: the “hERG current change (%, negative = inhibition) at 10uM” value turned out to be 14.1%.

As for `CCOc1ccc(NC(=O)CN2CCN(Cc3c(F)cccc3F)CC2)cc1`, the “hERG current change (%, negative = inhibition) at 10uM” value is -75.3%.

In the case of `CCN(CC)CCn1c(SCC(=O)Nc2ccc(F)cc2)nc2c(sc3ccccc32)c1=O.Cl`, the “hERG current change (%, negative = inhibition) at 10uM” value is recorded as -14.9%.

With `CC(C)c1nc2sc3c(SCC(N)=O)ncnc3c2c2c1CCC2`, the “hERG current change (%, negative = inhibition) at 10uM” value was 11.9%.

Take `CCCCCC[N+](C)(C)CC/C=C1/c2ccccc2Sc2ccc(Cl)cc21.[Br-]`: the “hERG current change (%, negative = inhibition) at 10uM” value was -75.2%.

For `COC(=O)COc1ccc2c(-c3cccc([N+](=O)[O-])c3)cc(=O)oc2c1`, the “hERG current change (%, negative = inhibition) at 10uM” value is -31.8%.

For `COc1ccc(CNC(=O)CN(Cc2ccccc2F)C(=O)c2csnn2)cc1`, the “hERG current change (%, negative = inhibition) at 10uM” value was found to be -32.7%.

For the compound `COc1ccc(N2C(=NC(=O)c3ccccc3)SC3CS(=O)(=O)CC32)cc1` (stereo not drawn), the “hERG current change (%, negative = inhibition) at 10uM” value was determined as 5.27%.

`Cc1nc2sc(C(c3cccs3)N3CCN(c4ccccc4)CC3)c(O)n2n1` (stereo not drawn): the “hERG current change (%, negative = inhibition) at 10uM” value is given as -9.85%.

On to `COC(=O)/C(=N/Nc1ccccc1C)Sc1nnc(C(O)c2ccccc2)n1-c1ccccc1` (stereo not drawn), for which the “hERG current change (%, negative = inhibition) at 10uM” value is recorded as 13.3%.

In the case of `CCN(CC)CCOc1nnc(-c2ccc(OC)cc2)c2ccccc12`, the “hERG current change (%, negative = inhibition) at 10uM” value is reported as -65%.

Consider `CCOC(=O)c1c(NC(=O)CN2CCCc3ccccc32)sc(C(C)=O)c1C`, for which the “hERG current change (%, negative = inhibition) at 10uM” value was 5.24%.

Turning to `O=C(Cc1ccc(S(=O)(=O)N2CCCC2)s1)N1CCN(c2ccccc2)CC1`, the “hERG current change (%, negative = inhibition) at 10uM” value came out at -28.4%.

Turning to `Cc1cc(C(=O)NCC(c2ccco2)N2CCCC2)c2ccccc2n1` (stereo not drawn), the “hERG current change (%, negative = inhibition) at 10uM” value amounted to 6.54%.

Turning to `COc1cc(C(=S)N2CCCC2)ccc1OCC(N)=O`, the “hERG current change (%, negative = inhibition) at 10uM” value is given as 17.8%.

Regarding `Cc1ccc(C(=O)OCC(=O)N(C)C2CCS(=O)(=O)C2)cc1S(=O)(=O)N1CCCCC1` (stereo not drawn), the “hERG current change (%, negative = inhibition) at 10uM” value was -16.5%.

With `CCN(CC)CCCN=Cc1c(O)n(Cc2ccccc2)c(=O)c2ccccc12`, the “hERG current change (%, negative = inhibition) at 10uM” value is recorded as -76.7%.

As for `COc1ccc(-c2nn(-c3ccccc3)cc2CN2CCCO2)c(F)c1`, the “hERG current change (%, negative = inhibition) at 10uM” value came out at 3.95%.

In the case of `CCOc1ccc2c(c1)sc1nc(C(=O)OC)cc(=O)n12`, the “hERG current change (%, negative = inhibition) at 10uM” value is -12.9%.

On to `Cc1cc(C)c(S(=O)(=O)N2CCCC(C(=O)NCc3cccnc3)C2)c(C)c1` (stereo not drawn), for which the “hERG current change (%, negative = inhibition) at 10uM” value turned out to be -27%.

Regarding `Cc1ccc(CNC(=O)c2ccccc2N)cc1`, the “hERG current change (%, negative = inhibition) at 10uM” value is reported as 5.16%.

With `Cc1ccc2nc(Nc3ccc(C)c(C)c3)c3nncn3c2c1`, the “hERG current change (%, negative = inhibition) at 10uM” value is recorded as 14.5%.

For `C=CCN1C(=O)C(CC(=O)NCC)SC1=Nc1cc(Cl)ccc1Cl` (stereo not drawn), the “hERG current change (%, negative = inhibition) at 10uM” value turned out to be -2.76%.

`COc1ccc(CNC(=O)CCN2C(=O)c3ccncc3C2=O)cc1OC`: the “hERG current change (%, negative = inhibition) at 10uM” value is 13%.

`O=C(O)c1cccc(N2C(=O)c3cccc4cccc(c34)C2=O)c1`: the “hERG current change (%, negative = inhibition) at 10uM” value turned out to be 12.7%.

Turning to `O=S(=O)(Nc1cccnc1Cl)c1ccc2c(c1)OCCO2`, the “hERG current change (%, negative = inhibition) at 10uM” value was 15.4%.

Consider `Cc1c(C(=O)Nc2cccc(Cl)c2)cn2c(nc3ccccc32)c1C#N`, for which the “hERG current change (%, negative = inhibition) at 10uM” value is 6.75%.

Turning to `O=C(NC1CCCC1)C1CCCN(S(=O)(=O)c2cnc[nH]2)C1` (stereo not drawn), the “hERG current change (%, negative = inhibition) at 10uM” value is 15.3%.

Turning to `COc1ccccc1N1CCN(CC(C)N(C(=O)C2CCCCC2)c2ccccn2)CC1` (stereo not drawn), the “hERG current change (%, negative = inhibition) at 10uM” value is listed as -67.9%.

As to `O=C(Nc1cccc2nsnc12)c1ccc(-c2cccc(Cl)c2)o1`, the “hERG current change (%, negative = inhibition) at 10uM” value is 10.4%.

As to `C=CCn1c(SCC(=O)O)nnc1-c1cccc(Cl)c1`, the “hERG current change (%, negative = inhibition) at 10uM” value is 4.71%.

For the compound `CNCC(=O)N1CCN(c2ncc(C(F)(F)F)cc2Cl)CC1.Cl`, the “hERG current change (%, negative = inhibition) at 10uM” value turned out to be -22.3%.

Turning to `CCCCN(C(=O)c1ccco1)C1CCS(=O)(=O)C1` (stereo not drawn), the “hERG current change (%, negative = inhibition) at 10uM” value is given as 0.36%.

Turning to `N#Cc1ccc2ccn(CC(=O)NCc3ccccc3)c2c1`, the “hERG current change (%, negative = inhibition) at 10uM” value is recorded as -1.22%.

Regarding `O=c1[nH]c(=O)n(Cc2ccc(F)cc2)c(O)c1C=NCC1CCCO1` (stereo not drawn), the “hERG current change (%, negative = inhibition) at 10uM” value is given as -13%.

As for `COc1cc(C(=O)N2CCN(C(=O)C3CC3)CC2)cc(OC)c1OC`, the “hERG current change (%, negative = inhibition) at 10uM” value is recorded as 3.78%.

For the compound `C=CCNCC(=O)NN=C(c1ccccc1)c1ccccc1`, the “hERG current change (%, negative = inhibition) at 10uM” value was -68.5%.

As for `CN1CCN(c2nc(Nc3cccc(C(F)(F)F)c3)nc(N3CCOCC3)n2)CC1`, the “hERG current change (%, negative = inhibition) at 10uM” value was -60%.
